Records with an inconclusive call do not appear. Calls of active or inactive are those of the source. Rule for the calls, unless noted: active = hit-call score of the fitted dose curve at least 0.9, where 1 is the maximum; inactive = score below 0.9.
Tests used:
[1] = read-out: Interleukin 17F (IL17F), IL17F (gene 112744); assay: BSK_BT_xIL17F: BioMAP Diversity Plus: BT Assay for Interleukin 17F (IL17F) Biomarker Activity (AID 2284243); conditions: primary human B cells with PBMC
Summary of the method: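 Measures secreted IL-17F from a human B cell plus PBMC co-culture at 24 h post-dose by Luminex xMAP, with DMSO defining baseline activity.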

[2] = read-out: Actin alpha 1 (ACTA1), ACTA1 (gene 58); assay: BSK_MyoF_ACTA1: BioMAP Diversity Plus: MyoF Assay for Actin alpha 1 (ACTA1) Biomarker Activity (AID 2284244); conditions: primary human lung fibroblasts
Summary of the method: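 Human lung fibroblast (MyoF system) cultures dosed with test chemical; alpha-SMA measured by ELISA 24 h after dosing, normalized to DMSO control. Cytotoxicity tracked in parallel cultures by SRB total-protein staining.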

[3] = read-out: Interleukin 2 (IL2), IL2 (gene 3558); assay: BSK_BT_xIL2: BioMAP Diversity Plus: BT Assay for Interleukin 2 (IL2) Biomarker Activity (AID 2284245); conditions: primary human B cells with PBMC
Summary of the method: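 Human B cell plus PBMC co-culture, 24 h after chemical dosing; secreted IL-2 quantified by Luminex xMAP multiplex, fitted for signal gain against DMSO baseline.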

[4] = read-out: Basic fibroblast growth factor (bFGF), FGF2 (gene 2247); assay: BSK_MyoF_bFGF: BioMAP Diversity Plus: MyoF Assay for Basic fibroblast growth factor (bFGF) Biomarker Activity (AID 2284246); conditions: primary human lung fibroblasts
Summary of the method: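 Human lung fibroblast cultures were dosed and measured 24 h later in 96-well format. bFGF biomarker levels quantified by ELISA, with activity fitted in the positive direction against DMSO.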

[5] = read-out: Collagen IV, COL4A1 (gene 1282); assay: BSK_MyoF_CollagenIV: BioMAP Diversity Plus: MyoF Assay for Collagen IV Biomarker Activity (AID 2284247); conditions: primary human lung fibroblasts
Summary of the method: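 Primary human lung fibroblasts (MyoF system) dosed 24 h; Collagen IV measured by ELISA. Activity fitted in positive direction against DMSO; cytotoxicity tracked by SRB total-protein staining in parallel cultures.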

[6] = read-out: Plasminogen activator inhibitor-1 (PAI1), SERPINE1 (gene 5054); assay: BSK_MyoF_PAI1: BioMAP Diversity Plus: MyoF Assay for Plasminogen activator inhibitor-1 (PAI1) Biomarker Activity (AID 2284256); conditions: primary human lung fibroblasts
Summary of the method: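 Activity reflects increased PAI-1, determined by ELISA and compared with DMSO, in human lung fibroblasts treated for 24 h.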

[7] = read-out: Interleukin-8 (IL8), CXCL8 (gene 3576); assay: BSK_MyoF_IL8: BioMAP Diversity Plus: MyoF Assay for Interleukin-8 (IL8) Biomarker Activity (AID 2284261); conditions: primary human lung fibroblasts
Summary of the method: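 In this multiplexed primary-cell system, fibroblasts from human lung are treated with chemicals, and IL-8 is detected by ELISA at 24 h, with DMSO serving as the negative reference.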

Decorin, DCN (gene 1634) = assay: BSK_MyoF_Decorin: BioMAP Diversity Plus: MyoF Assay for Decorin Biomarker Activity (AID 2284265); conditions: primary human lung fibroblasts
Summary of the method: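 Lung fibroblast cultures, 24 h chemical exposure. Decorin by ELISA, positive fitting direction, DMSO baseline.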

[8] = BSK_MyoF_SRB: Viability Assessment in the BioMAP Diversity Plus: MyoF Assay (AID 2284267); conditions: primary human lung fibroblasts;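 note: total protein by SRB absorbance in parallel cultures as cytotoxicity measure; cells assessed 24 h after compound addition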
Summary of the method: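 Human lung fibroblasts, 24 h after chemical dosing; total protein measured by 0.1% sulforhodamine B staining after 10% TCA fixation, read at 560 nm, fitted relative to DMSO baseline.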

[9] = read-out: Matrix Metallopeptidase 1 (MMP1), MMP1 (gene 4312); assay: BSK_MyoF_MMP1: BioMAP Diversity Plus: MyoF Assay for Matrix Metallopeptidase 1 (MMP1) Biomarker Activity (AID 2284268); conditions: primary human lung fibroblasts
Summary of the method: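 MMP1 measured by ELISA 24 h after dosing primary human lung fibroblasts; cytotoxicity checked in parallel cultures by sulforhodamine B total-protein staining read at 560 nm.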

[10] = read-out: TIMP metallopeptidase inhibitor 1 (TIMP1), TIMP1 (gene 7076); assay: BSK_MyoF_TIMP1: BioMAP Diversity Plus: MyoF Assay for TIMP metallopeptidase inhibitor 1 (TIMP1) Biomarker Activity (AID 2284269); conditions: primary human lung fibroblasts
Summary of the method: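 Fibroblasts from human lung are dosed with chemical, cultured 24 h, and assayed for TIMP-1 by ELISA. Increases over the DMSO baseline are scored, with SRB total-protein staining run in parallel for cytotoxicity.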

[11] = read-out: Monokine induced gamma interferon (MIG), CXCL9 (gene 4283); assay: BSK_KF3CT_MIG: BioMAP Diversity Plus: KF3CT Assay for Monokine induced gamma interferon (MIG) Biomarker Activity (AID 2284248); conditions: primary human keratinocytes with fibroblasts
Summary of the method: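 The assay uses a co-culture of human keratinocytes and foreskin fibroblasts. Measurement occurs 24 hours after dosing, with MIG detected by ELISA and the DMSO control as baseline.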

[12] = read-out: Collagen I, COL1A1 (gene 1277); assay: BSK_hDFCGF_CollagenI: BioMAP Diversity Plus: hDFCGF Assay for Collagen I Biomarker Activity (AID 2284250); conditions: primary human foreskin fibroblasts
Summary of the method: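 Primary human foreskin fibroblasts exposed to chemical for 24 h; Collagen I levels measured by ELISA. Cytotoxicity checked by SRB total-protein staining in parallel cultures.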

[13] = read-out: Interferon-inducible T-cell alpha chemoattractant (ITAC), CXCL11 (gene 6373); assay: BSK_hDFCGF_ITAC: BioMAP Diversity Plus: hDFCGF Assay for Interferon-inducible T-cell alpha chemoattractant (ITAC) Biomarker Activity (AID 2284251); conditions: primary human foreskin fibroblasts
Summary of the method: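 Fibroblasts (human foreskin, primary) are treated with chemical, cultured 24 h, then assayed for I-TAC by ELISA. Overt toxicity is checked in parallel cultures by sulforhodamine B staining of total protein at the same time point.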

[14] = read-out: Plasminogen activator inhibitor-1 (PAI1), SERPINE1 (gene 5054); assay: BSK_KF3CT_PAI1: BioMAP Diversity Plus: KF3CT Assay for Plasminogen activator inhibitor-1 (PAI1) Biomarker Activity (AID 2284252); conditions: primary human keratinocytes with fibroblasts
Summary of the method: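 Human keratinocyte/foreskin fibroblast co-culture dosed for 24 h; PAI-1 measured by ELISA, fitted in positive direction against DMSO baseline. Parallel SRB total-protein staining (0.1% SRB, 560 nm) assesses overt cytotoxicity.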

[15] = read-out: Interleukin-8 (IL8), CXCL8 (gene 3576); assay: BSK_KF3CT_IL8: BioMAP Diversity Plus: KF3CT Assay for Interleukin-8 (IL8) Biomarker Activity (AID 2284254); conditions: primary human keratinocytes with fibroblasts
Summary of the method: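 ELISA detection of IL-8 from a human skin co-culture, keratinocytes with foreskin fibroblasts, at 24 h following chemical exposure, with gain of signal scored against DMSO controls.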

[16] = read-out: Intercellular Adhesion Molecule 1 (ICAM1), ICAM1 (gene 3383); assay: BSK_BE3C_ICAM1: BioMAP Diversity Plus: BE3C Assay for Intercellular Adhesion Molecule 1 (ICAM1) Biomarker Activity (AID 2284278); conditions: primary human bronchial epithelial cells;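 note: cell-surface ICAM-1 protein level quantified by ELISA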
Summary of the method: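 Primary human bronchial epithelial cells in BE3C system, 24 h after chemical dosing; cell-surface ICAM-1 measured by ELISA relative to DMSO. Parallel SRB staining (0.1% SRB after 10% TCA fixation, read at 560 nm) assessed cytotoxicity.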

[17] = CCTE_Mundy_HCI_hNP1_Casp3_7: CCTE's Caspase-Glo 3/7 Assay in human neuroprogenitor cells for Apoptosis, Mundy Lab (AID 2284240)
Summary of the method: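 Apoptosis is scored by activated caspase-3/7 luminescence in WA09-derived neural progenitor cells, measured 26.5 h after chemical dosing. Values represent gain of signal relative to DMSO vehicle.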

[18] = CCTE_Mundy_HCI_hNP1_CellTiter: CCTE's Cell Titer-Glo 2 Assay in human neuroprogenitor cells for Viability, Mundy Lab (AID 2284241; active = hit-call score of the fitted dose curve at least 0.9, where 1 is the maximum)
Summary of the method: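 Human neural progenitor cells (hNP1, WA09-derived) were plated on poly-L-ornithine/laminin and grown 40 to 44 hours at 37 °C, 5% CO2 before chemical addition. Twenty-four hours later, ATP was measured by CellTiter-Glo luminescence; loss of signal versus DMSO indicates reduced viability.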

Measured: AC50

CCCCNc1ccc(NCCCC)c2c1C(=O)c1ccccc1C2=O
inactive: [1] | [2] | [3] | [4] | [5] | [6] | [7] | Decorin, DCN (gene 1634) | [8] | [9] | [10]

C#CC1(O)CC[C@H]2[C@@H]3CCC4=CCCC[C@@H]4[C@H]3CC[C@@]21C (stereo not given in full)
active: [1] 28.6 µM | [2] 32.2 µM | [3] 31.6 µM | [4] 33 µM | [6] 32 µM | [7] 30.4 µM | Decorin, DCN (gene 1634) 31.4 µM | [8] 30.1 µM | [10] 33.1 µM
inactive: [5] | [9]

C=C[Si](OC(C)=O)(OC(C)=O)OC(C)=O
inactive: [11] | [12] | [13] | [14] | [15] | [16]

CCCCCCCCCCCCCCCC[N+](C)(C)CC
inactive: [7]
active: [1] 2.28 µM | [2] 0.757 µM | [3] 1.26 µM | [4] 8.45 µM | [5] 3.25 µM | [6] 2.65 µM | Decorin, DCN (gene 1634) 5.5 µM | [8] 1.39 µM | [9] 9.34 µM | [10] 2.73 µM

CCCCCCCCc1ccc(Nc2ccc(CCCCCCCC)cc2)cc1
inactive: [1] | [2] | [3] | [4] | [5] | [6] | [7] | Decorin, DCN (gene 1634) | [8] | [9] | [10]

O=c1c2ccccc2oc2ccccc12
inactive: [2] | [3] | [4] | [5] | [6] | [7] | Decorin, DCN (gene 1634) | [8] | [9] | [10]
active: [1] 3.97 µM

CCCCC(CC)COCC1CO1 (stereo not given)
inactive: [11] | [12] | [13] | [14] | [15] | [16]

N[C@H]1C(O)O[C@H](CO)[C@H](O)[C@@H]1O (stereo not given in full)
inactive: [17] | [18]

O=C(Nc1ccccc1SSc1ccccc1NC(=O)c1ccccc1)c1ccccc1
inactive: [2] | [4] | [5] | [6] | [7] | Decorin, DCN (gene 1634) | [8] | [9] | [10]
active: [1] 9.15 µM

CC(C)(c1cc(Br)c(OCCO)c(Br)c1)c1cc(Br)c(OCCO)c(Br)c1
active: [1] 23.8 µM | [2] 10.7 µM | [3] 18.7 µM | [4] 9.52 µM | [5] 9.43 µM | [6] 9.61 µM | [7] 10.6 µM | Decorin, DCN (gene 1634) 9.76 µM | [8] 5.78 µM | [9] 9.32 µM | [10] 9.33 µM
